The panel holds about 83,000 compounds, 20% with a hit somewhere; the sample as a whole holds those more often.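 48-hour exposure, single concentration, 96-well plates; percent growth endpoint where 0 means no net growth. Active: below 10.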 A number with no mark means an inactive call. The source made the active and inactive calls.

In this experiment the test system is HOP-92 NSCLC. Briefly: NCI-60 one-dose screen, 48 h (100 = growth as untreated, 0 = no growth, -100 = all killed). To be noted: 10 µM unless noted.
`C=C(C)[C@@H]1CC[C@]2(CNCCO)CC[C@]3(C)[C@H](CC[C@@H]4[C@@]5(C)CCC(N)[C@@](C)(CO)[C@@H]5CC[C@]43C)[C@@H]12` (some centres undefined): the growth was 38.8%.

As for `O=S(=O)(NCCNc1cc(-c2c(-c3cccc(O)c3)nc3sccn23)ccn1)c1ccc(Cl)cc1`, the growth is 74.7%.

With `CC(C)(C)Nc1c(-c2c3ccccc3cc3ccccc23)nc2ccccn12`, the growth was 45%.

Consider `CN(C)CCOC(=O)Nc1ccc(Cl)cc1`, for which the growth is 85.5%.

As for `CCOc1ccc(-c2nc3ccc(-c4nc5ccc(N6CCN(C)CC6)cc5[nH]4)cc3[nH]2)cc1OCC`, the growth was 48.8%.

On to `N[C@H]1CCC[C@@H]1NCCCCN1C(=O)c2cccc3cccc(c23)C1=O`, for which the growth was 51.4%.

As to `COc1ccc(/C=C(\C#N)n2nnc3cc(F)c(F)cc32)c(OC)c1OC`, the growth is 83.5%.

Regarding `COc1cc2ccccc2cc1C(=O)NC(=S)Nc1ccc(-c2nc3ccccc3[nH]2)cc1`, the growth is 93.7%.

With `Cc1ccc(/C=C(\C#N)n2nnc3cc(Cl)c(Cl)cc32)cc1`, the growth was -7.83% (active).

For the compound `CC(C)(O)c1cccc(F)c1`, the growth is 86.1%.

For the compound `O=C1Nc2ccc(Cl)cc2/C1=N/N=C/c1c[nH]c2ccccc12`, the growth is 93.1%.

On to `N#Cc1c(-c2ccccc2)nc(SCC2CO2)nc1N1CCOCC1` (centres undefined), for which the growth was 18.3%.

For the compound `COc1cc2c(cc1OC)-c1ccc3cc4c(cc3c1N(CCCN(C)C)C2)OCO4`, the growth is 9.04% (active).

Consider `C=C1C(=O)O[C@H]2[C@H]1CC/C(Cn1cc(CNCCc3c[nH]c4ccc(Cl)cc34)nn1)=C\CC[C@@]1(C)O[C@@H]21`, for which the growth is -7.88% (active).

The record behind these values is PubChem BioAssay (NCI).
